From PubChem BioAssay (Tox21)
Values joined by “and” are separate entries in the source; they are usually repeats but may differ in a detail not shown here. Equal values may be shown once. Records with an inconclusive call do not appear. Values without a mark were called inactive. Active and inactive are the calls of the source. Calls come from the whole dose curve.

experiment: qHTS assay for small molecule agonists of the p53 signaling pathway - cell viability (AID 651633); conditions: p53RE-bla HCT-116 viability, ATP luminescence, 16 h; series mostly up to 83.3 µM; activity change, negative = cytotoxicity: at the top concentration; note: nearly all actives have a fitted effect of over 30% in size;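 for activity change, negative = cytotoxicity: p53RE-bla HCT reporter cells with a stable beta-lactamase p53 reporter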
Description: National Center for Advancing Translational Sciences [NCATS]
NIH Chemical Genomics Center [NCGC]
U.S. Environmental Protection Agency [EPA]
National Institutes of Environmental Health Sciences [NIEHS]
National Toxicology Program [NTP]
U.S. Food and Drug Administration [FDA]
p53, a tumor suppressor protein, is activated following cellular insult, including DNA damage and other cellular stresses. The activation of p53 regulates cell fate by inducing DNA repair, cell cycle arrest, apoptosis, or cellular senescence. The activation of p53, therefore, is a good indicator of DNA damage and other cellular stresses. […] The activation of the reporter gene under culture conditions can be detected by fluorescence intensity. This cell line was used to screen the Tox21 compound library in a 1536-well plate format and to identify agonists that activate the p53 signaling pathway.
Tox21 Assay Protocol Summary:
The p53RE-bla cells were dispensed at 4,000 cells/5 ul/well in 1536-well black wall/clear bottom plates using a Multidrop dispenser. After the assay plates were incubated at a 37 C/5% CO2 incubator for 5 hours, 23 nL of compounds dissolved in DMSO, positive controls or DMSO only was transferred to the assay plate by a pin tool. The plates were incubated at 37 C for 16 hours. After 1 uL of LiveBLAzerTM B/G FRET substrate was added using a Flying Reagent Dispenser, the plates were incubated at room temperature for 2 hours, and fluorescence intensity was measured by an Envision plate reader.
For cell viability readout that measures cytotoxicity, 4 ul/well of CellTiter-Glo reagent was added into the assay plates using a Flying Reagent Dispenser. After 30 min incubation at room temperature, the luminescence intensity in the plates was measured using a ViewLux plate reader.
% is set by controls: 0 for no effect and ±100 for the full control effect; potency is the fitted concentration of half-maximal effect.

Row | SMILES | activity change, negative = cytotoxicity | Potency
1 | O=[N+]([O-])c1ccc(Cl)c(Cl)c1Cl | 16.7% | –
2 | C#CC1(O)CCCCC1 | -17.6% | –
3 | CC(=O)[O-].CC(=O)[O-].CC(=O)[O-].[Cr+3] | 15.2% | –
4 | CN(C)c1ccc(N)cc1 | -18.1% | –
5 | ClC1=C(Cl)[C@]2(Cl)[C@@H]3[C@H]4C[C@H]([C@@H]5O[C@H]45)[C@@H]3[C@@]1(Cl)C2(Cl)Cl | – | inactive
6 | ClCBr | 18.4% [at 95.3 µM] | –
7 | CC(=O)[O][Sn]([c]1ccccc1)([c]1ccccc1)[c]1ccccc1 | – | 3.44 µM (active)
8 | CC(Cc1ccc(OCC(=O)O)cc1)NCC(O)c1csc(C(F)(F)F)n1 (stereo not given) | 14.8% | –
9 | CCCCCCC[CH2][Sn]([Cl])([Cl])[CH2]CCCCCCC | – | 15.3 µM (active)
10 | CC1CCCC1 | -11.8% | –
11 | O=[N+]([O-])C(Br)Br | -7.04% | –
12 | CNC(=O)O/N=C(\C)C(C)S(C)(=O)=O (stereo not given) | 7.45% [at 920 µM] | –
13 | Fc1ccc(C(OCCN2CCN(CCCc3ccccc3)CC2)c2ccc(F)cc2)cc1 | – | 26.6 µM (active)
14 | O=[N+]([O-])c1cccc2cccc([N+](=O)[O-])c12 | -15.5% [at 95.3 µM] | –
15 | BrCC(Br)(Br)Br | -16.3% [at 95.3 µM] | –
16 | CC[C@]1(O)CC[C@H]2[C@@H]3CCC4=CCCC[C@@H]4[C@H]3CC[C@@]21C | 16.2% | –
17 | CN/C(=N\[N+](=O)[O-])NCc1cnc(Cl)s1 | 13% | –
18 | N#CCCl | 6.62% [at 95.3 µM] | –
19 | COC(=O)C(C)N(C(=O)c1ccco1)c1c(C)cccc1C (stereo not given) | -6.49% | –
20 | CN(C)C(=S)SSC(=S)N(C)C | – | 29.8 µM (active) and 26.9 µM (active) and 27.3 µM (active)

Row | SMILES | activity change, negative = cytotoxicity | Potency
21 | CCC(OC(C)=O)C(CC(C)NC)(c1ccccc1)c1ccccc1 (stereo not given) | – | 69.2 µM (active)
22 | CC1=C2C[C@H]3[C@@H](CC=C4C[C@@H](O)CC[C@@]43C)[C@@H]2CC[C@]12O[C@@H]1C[C@H](C)CN[C@H]1[C@H]2C | -13.6% | –
23 | NC(=O)C(Cl)Cl | -8.52% | –
24 | C=Cc1cccc(CCl)c1 | -7.53% [at 95.3 µM] | –
25 | C=CCBr | 12.8% [at 95.3 µM] | –
26 | NC1CCC(CC2CCC(N)CC2)CC1 (stereo not given) | -7.42% | –
27 | N#Cc1sc2c(=O)c3ccccc3c(=O)c=2sc1C#N | – | 5.45 µM (active)
28 | N#CSCc1ccccc1 | 28.7% [at 95.3 µM] | –
29 | CCOP(=S)(OCC)SC(CCl)N1C(=O)c2ccccc2C1=O (stereo not given) | -10.3% | –
30 | [O]=[Cr][O][Cr]=[O] | 13.7% [at 95.3 µM] | –
31 | CC(C)=CCN1CC[C@@]2(C)c3cc(O)ccc3C[C@@H]1[C@@H]2C | 5.9% | –
32 | CC(C)Br | 9.64% | –
33 | CC1(C)C(C=C(Cl)Cl)C1C(=O)OC(C#N)c1ccc(F)c(Oc2ccccc2)c1 (stereo not given) | -10.1% | –
34 | CC[C@H](C)[C@H]1O[C@]2(C=C[C@@H]1C)C[C@@H]1C[C@@H](C/C=C(\C)[C@@H](O[C@H]3C[C@H](OC)[C@@H](O[C@H]4C[C@H](OC)[C@@H](NC)[C@H](C)O4)[C@H](C)O3)[C@@H](C)/C=C/C=C3\CO[C@@H]4[C@H](O)C(C)=C[C@@H](C(=O)O1)[C@]34O)O2 | – | 10.9 µM (active)
35 | COC(=O)/C=C(\C)OP(=O)(OC)OC | 4.39% | –
36 | CCN(CC)Cc1nccn1-c1ccc([N+](=O)[O-])cc1C(=O)c1ccccc1Cl | -14.1% | –
37 | CCN1CCC2(CC1)COc1cc3c(cc12)N(C(=O)c1ccc(-c2ccc(-c4nnc(C)o4)cc2C)cc1)CC3 | – | 56.4 µM (active)
38 | O=c1c2ccccc2c(=O)c2c1cc(Cl)c1[nH]c3c([nH]c12)c(Cl)cc1c(=O)c2ccccc2c(=O)c13 | 22.6% | –
39 | CCCCN(CCCC)C(=S)[S-].CCCCN(CCCC)C(=S)[S-].[Ni+2] | 5.89% | –
40 | CN1[C@@H]2CC[C@H]1CC(O)C2 (stereo not given in full) | 12.6% [at 95.3 µM] | –
